Laboratory results: PubChem BioAssay (NCI)
About 79,000 compounds went through this panel and 15% of them were active in at least one assay; those are over-represented in the sample as a whole. Activity calls are given as the source filed them. No stated cut-off is given here; in the data, active means growth inhibition above about 70%; inactive means the rest.

Assays:
[1] = NCI Yeast Anticancer Drug Screen. Data for the rad50 strain (AID 155);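 further: 0% = growth of vehicle-only cultures of the same strain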; details: S. cerevisiae rad50 strain growth inhibition; at 50.0 µM; active compounds read high
Procedure, shortened: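 Relative growth inhibition (compound vs vehicle) was measured in yeast with a defined repair-gene alteration.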

[2] = NCI Yeast Anticancer Drug Screen. Data for the mec2-1 strain (AID 157); details: S. cerevisiae mec2-1 strain, at 50.0 µM, active compounds read high
Procedure, shortened: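 Vehicle-treated cultures served as reference for growth inhibition of compound-exposed mec2-1 yeast.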

[3] = NCI Yeast Anticancer Drug Screen. Data for the sgs1 mgt1 strain (AID 161);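 further: 0% = growth of cultures given vehicle only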; details: S. cerevisiae sgs1 mgt1 strain, at 50.0 µM, active compounds read high
Procedure, shortened: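 Genetically altered yeast, compound exposure, growth inhibition relative to vehicle.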

[4] = NCI Yeast Anticancer Drug Screen. Data for the cln2 rad14 strain (AID 165);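 further: 0% = growth equal to vehicle treated cultures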; details: S. cerevisiae cln2 rad14 strain, at 50.0 µM, active compounds read high
Procedure, shortened: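 Each compound was tested on cln2 rad14 yeast. Inhibition of growth was calculated against vehicle-exposed controls.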

[5] = NCI Yeast Anticancer Drug Screen. Data for the bub3 strain (AID 167); details: S. cerevisiae bub3 mutant strain, at 50.0 µM, active compounds read high
Procedure, shortened: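 Screening used yeast with an engineered genetic alteration affecting cell cycle control. Compound-exposed cultures were compared with vehicle cultures, and reduced growth was taken as inhibition.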

[6] = NCI Yeast Anticancer Drug Screen. Data for the mlh1 rad18 strain (AID 175); details: S. cerevisiae mlh1 rad18 strain growth inhibition; at 50.0 µM; active compounds read high
Procedure, shortened: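 Vehicle-treated cultures served as the reference for growth inhibition in a yeast strain carrying DNA damage repair alterations exposed to each compound.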

Measured: growth inhibition

Clc1ccc(/C=C/c2ccccn2)cc1
inactive: [1] 21.1% | [2] 2.05% | [3] 9.3% | [4] -16.2%

CCCCCCCCCCCCCCCCCC(=O)NCCNC(=O)CCCCCCCCCCCCCCCCC
inactive: [1] -5.7% | [2] -27.6% | [3] -1.15% | [4] 20.6% | [5] 1.5%

Nc1ccn(C2OC(CO)C(O)C2F)c(=O)n1 (centres undefined)
inactive: [1] 12.4% | [2] 0.45% | [3] 11.9% | [4] 10.7% | [5] -0.1%

CCN(CC)CCOC(=O)Nc1c(C(C)C)cccc1C(C)C
inactive: [1] -2.7% | [2] -24.3% | [3] 14.3% | [4] 15.4% | [5] 13%

CC(C)(C)NCCC(O)c1cc(C(F)(F)F)nc2c(C(F)(F)F)cccc12 (centres undefined)
inactive: [1] -4.3% | [2] -36.1% | [3] -22.4% | [4] 21.1%

Cc1cc(C)cc(OCC(=O)O)c1
inactive: [1] 16.6% | [2] 10.2% | [3] -10.6% | [4] -41% | [5] -4.45%

COc1cc(CC#N)c([N+](=O)[O-])cc1OC
inactive: [1] -3.15% | [2] -22.1% | [3] -12.8% | [4] -39% | [5] -14.2%

CCCCCCCCCCCCCC/C=C\C(CC(=O)O)C(=O)O (centres undefined)
inactive: [1] 4.6% | [2] -15.5% | [3] 6.1%

Cc1nc(C)c(C(=O)O)cc1C(=O)O
inactive: [1] -8.9% | [2] -17.8% | [3] 9.15% | [4] 2.85% | [5] 21.4% | [6] 4%

CC(c1ccccc1)N(C)C (centres undefined)
inactive: [1] 12.7% | [2] -1.8% | [3] 0.4% | [4] 7.6% | [5] 5.9% | [6] 1.6%

Cc1ccc(C)c2c1CCC2=O
inactive: [1] 3.9% | [2] 3.85% | [3] 13.8% | [4] -19.2% | [5] 3.85%

CC(c1ccccc1)N1C(=O)CSC1=S (centres undefined)
inactive: [1] 37.1% | [2] 30.5% | [3] 22.8% | [4] 35.8% | [5] 53.6%

Cc1cc(C(=O)c2ccccc2)cc(C)c1O
inactive: [1] 12.2% | [2] -3.35% | [3] 12.8% | [4] 5.2% | [5] -0.4% | [6] 30.4%

CCN(Cc1ccc(Cl)c(Cl)c1)c1ccc2nc(N)nc(N)c2c1C
inactive: [1] 40% | [3] 50.9% | [4] 40.3% | [5] 6.15%
active: [2] 84.6%

Cc1cc(CO)c(O)c(CO)c1
inactive: [1] 8.15% | [2] -10.4% | [3] 0.1% | [4] -5.05% | [5] -10.5%

CCC(=O)Oc1c(C)cc(O)c2ccccc12
inactive: [1] 8.95% | [2] -49.6% | [3] 18.7% | [4] 52.9% | [5] 35.2%

CCCCN(C=S)CCCC
inactive: [1] 9.65% | [2] -2% | [3] -5.7% | [4] 13.7% | [5] -2.2%

C=CC1=NC(C)(C)CC(C)O1 (centres undefined)
inactive: [1] 8% | [2] -15.2% | [3] 9.75% | [4] 25.4% | [5] 11.5%

NCCCN1CCCC1=O
inactive: [1] -20.1% | [2] -21.3% | [3] -14.8% | [4] 1.8% | [5] -23.3%

CCCC(=O)CC(=O)c1ccccc1
inactive: [1] 7.75% | [2] 10.4% | [3] -3.75% | [4] -13.6% | [5] 5.85%

C/C(Cc1ccccc1)=N\O
inactive: [1] 3.75% | [2] 3.1% | [3] -20.6% | [4] 19.8% | [5] -7.95% | [6] 7.25%

COc1ccc(Nc2cc(Cl)ccc2C(=O)O)cn1
inactive: [1] 4.25% | [2] 0.6% | [3] -6.95% | [4] 17.9% | [5] 5.3% | [6] -4.55%

Cn1c(=O)[nH]c2ccccc2c1=O
inactive: [1] -1% | [2] 4.5% | [3] -2.1% | [4] 0.7% | [5] 6.85% | [6] 5.05%

CC(C)N(CCCC#N)C(C)C
inactive: [1] 9.9% | [2] -11.6% | [3] -5.25% | [4] 10.4% | [5] -17.2%

CCN(CC)CCN1CNC(=S)NC1
inactive: [1] 0.1% | [2] -20.6% | [3] 11.2% | [4] -1.8% | [5] -1.2%

CN1CCCN(C(c2ccccc2)c2ccc(Br)cc2)CC1 (centres undefined)
inactive: [1] 40% | [2] 1.95% | [3] 19.8%

C1Cc2onc(-c3noc4c3CCC4)c2C1
inactive: [1] -11.2% | [2] -16.8% | [3] -15.2% | [4] 22.6% | [5] -14.2%

O=Cc1c(O)c2ccccc2[nH]c1=O
inactive: [1] -0.95% | [2] 1.35% | [3] -1.55% | [4] 9.5% | [5] 4.2%

CC1CCC(C)(C)c2ccccc21 (centres undefined)
inactive: [1] 2.65% | [2] -7.25% | [3] -2.5% | [4] -2.5% | [5] -7.75% | [6] 2.3%

CCOC(=O)/C(O)=C(\C=N\C(=S)Nc1ccc(Cl)c(Cl)c1)C(=O)OCC
inactive: [1] 43.6% | [2] 11.2% | [3] 38.5% | [4] 6.65% | [5] 49.5%

COC(CCCl)c1ccc(Cl)cc1 (centres undefined)
inactive: [1] 4.7% | [2] -43% | [3] -10.8% | [4] -4.5% | [5] -5.35%

OCCOc1ccc(-c2cc(-c3ccccn3)nc(-c3ccccn3)c2)cc1
inactive: [1] 57.6% | [2] 46.3% | [3] 43% | [4] 44.5% | [5] 46.7%

N#Cc1ccc(OC(=O)Nc2c(Cl)cc(Cl)cc2Cl)cc1
inactive: [1] -10.2% | [2] -14.7% | [3] 15.4% | [4] 23.2% | [5] 30.4%

O=CNCCc1ccccc1
inactive: [1] 7.25% | [2] -9.05% | [3] 6.85% | [4] 5% | [5] 6.3%

CCOc1ccc2c(c1)c(C)cc(C)[n+]2CC
inactive: [1] 4.45% | [2] -41% | [3] -13.2% | [4] -7.9% | [5] 13%

O=C(O)Cc1ccc(Cl)cc1
inactive: [1] 22.2% | [2] -15.3% | [3] 29% | [4] 3.65% | [5] -25.2%

O=[n+]1ccn([O-])c2ccccc21
inactive: [1] 11.3% | [2] 8.45% | [3] 9.05% | [4] -52.2% | [5] -8.1%

O=Cc1ccc(O)c(O)c1
inactive: [1] 17.6% | [2] -6.5% | [3] 11.6% | [4] 7.75% | [5] 4.05% | [6] 18.9%

Cn1c2ccccc2c2nnc(NCCCCO)nc21
inactive: [1] 10.4% | [2] 18.3% | [3] 19.1% | [4] 24.8% | [5] 19.6% | [6] 41.2%

c1ccc(Nc2ccccn2)nc1
inactive: [1] -10.2% | [2] -13.8% | [3] -21% | [4] -87.8% | [5] 3.8% | [6] -24.6%

COc1ccc(Br)c(C=O)c1
inactive: [1] -10.1% | [2] -8.9% | [3] -5.65% | [4] 1.95% | [5] -7.45% | [6] -2.25%

Cc1cccc(-[n+]2noc(N)n2)c1
inactive: [1] 29.1% | [2] 22.2% | [3] 2.25% | [4] -3.35% | [5] 1.95% | [6] 40.6%

O=Cc1ccc(Cl)c(Cl)c1
inactive: [1] -3.55% | [2] -9.5% | [3] -18.8% | [4] -16.9% | [5] -5.85% | [6] -23.1%

CCOc1ccc(C(=O)O)cc1
inactive: [1] 34.8% | [2] -12.8% | [3] -1.65% | [4] 4.85% | [5] 8.2% | [6] 31.1%

N#Cc1ccc2nc[nH]c2c1
inactive: [1] 18.7% | [2] -6.75% | [3] -13% | [4] 19.4% | [5] -15.4% | [6] 17.9%

CCCCCC(=O)OCCC1CCCCC1
inactive: [1] 25.6% | [2] 9.3% | [3] 18.7% | [4] -6.7% | [5] 11.6% | [6] 31.2%

CC(=O)N(CCCCCCN(C(C)=O)C(C)=O)C(C)=O
inactive: [1] -14.8% | [2] -9.25% | [3] -0.5% | [4] -0.55% | [5] -9.85% | [6] -6.15%

CSCC[C@@H]1C(=O)N(C)[C@H](C(C)(C)C)N1C(=O)c1ccccc1
inactive: [1] -0.9% | [2] -12.4% | [3] -7.05% | [4] 0.6% | [5] 44.7% | [6] -13.4%

NS(=O)(=O)c1cc(=O)[nH]c(=O)[nH]1
inactive: [1] -12.2% | [2] -10.8% | [3] -0.5% | [4] -4% | [5] -1.95% | [6] 3.4%

CCNc1ncnc2[nH]ncc12
inactive: [1] -8.2% | [2] -6.45% | [3] -5.6% | [4] -13.8% | [5] 3.9% | [6] -5.3%
